We go through twelve compounds from PubChem BioAssay (NCATS).

Assay [1] in a line: Identifying Small Molecule Inhibitors of Pancreatic Cancer Stem Cells (SN12C, Spheroid) (AID 1259360). Further: potency means the concentration at half of the fitted maximal effect. As to conditions: Potency: SN12C spheroid viability. The method in brief:
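Spheroids grown 14 days in stem cell media on nonadherent hydrogel before screening; cells attached 4 h, then compound exposure 48 h at 37C, 5% CO2. CellTiter-Glo luminescence normalized to DMSO (no inhibition) and no-cell wells (full inhibition).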

Assay [2] can be described thus: Identifying Small Molecule Inhibitors of Pancreatic Cancer Stem Cells (A278, Adherent) (AID 1259361).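 Further: viability read after 48 h compound exposure; nearly all actives have a fitted effect of over 35% in size.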 The method in brief:
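Viability is scored by CellTiter-Glo luminescence 48 h after dosing, expressed as percent activity against vehicle and no-cell references. Spheroid formats rely on cells cultured 14 days in stem cell media beforehand.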

A short description of assay [3]: P-glycoprotein substrates identified in KB-3-1 adenocarcinoma cell line, qHTS therapeutic library screen (AID 1346986). Further: nearly all actives have a fitted effect of over 60% in size.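 Further: potency means the concentration at half of the fitted maximal effect; potency is for cytotoxicity meaning loss of cell viability.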 The method in brief:
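KB-3-1 parental cells and P-gp-overexpressing KB-8-5-11 (colchicine omitted during assay) plated at 500 cells/well, dosed in dose-response, incubated 72 h at 37 degree C. CellTiter-Glo luminescence read; KB-8-5-11 also tested with tariquidar.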
On the technique in general: qHTS replaces the single test concentration by a dilution series.

Assay [4] is described as follows: P-glycoprotein substrates identified in KB-8-5-11 adenocarcinoma cell line, qHTS therapeutic library screen (AID 1346987). Further: nearly all actives have a fitted effect of over 65% in size. Further: potency means the concentration at half of the fitted maximal effect. The method in brief: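 KB-8-5-11: colchicine-selected sub-line of KB-3-1 over-expressing P-gp; assay medium lacked colchicine. 72 h drug exposure at 37 degree C, CellTiter-Glo.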
Assay [5] in a line: NS1 protein of Zika virus - qHTS assay to identify small molecule inhibitors in human HEK 293 cells (AID 1347053). Further: nearly all actives have a fitted effect of over 55% in size. Further: potency means the concentration at half of the fitted maximal effect. The method in brief:
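HEK 293 cells pretreated with compound for 1 h, then infected with ZIKV MR766 (MOI 0.5) for 24 h at 37 C. NS1 detected by TR-FRET with two anti-NS1 antibodies; normalized to uninfected (0%) and infected (100%) wells.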

Assay [6] can be described thus: qHTS of pediatric cancer cell lines to identify multiple opportunities for drug repurposing: Primary screen for DAOY cells (AID 1347090). Further: nearly all actives have a fitted effect of over 55% in size. Further: potency means the concentration at half of the fitted maximal effect. The method in brief: (§1)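 Eight- or eleven-point concentration series, 48 h treatment at 37 degrees C in growth media; readout CellTiter-Glo luminescence. Potency and efficacy were taken from the concentration-response curves.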
Assay [7] is described as follows: qHTS of pediatric cancer cell lines to identify multiple opportunities for drug repurposing: Primary screen for SJ-GBM2 cells (AID 1347091). Further: potency means the concentration at half of the fitted maximal effect. The method in brief:
as §1

The nature of assay [8]: qHTS of pediatric cancer cell lines to identify multiple opportunities for drug repurposing: Primary screen for A673 cells (AID 1347092). Further: potency means the concentration at half of the fitted maximal effect; nearly all actives have a fitted effect of over 45% in size. The method in brief:
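Luminescence from CellTiter-Glo, taken after 15 min at room temperature, served as the proxy for metabolically active cells following 48 h treatment. Both potency and efficacy were taken from curves fitted to the titration data.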

Assay [9] is described as follows: qHTS of pediatric cancer cell lines to identify multiple opportunities for drug repurposing: Primary screen for NB-EBc1 cells (AID 1347095). Further: potency means the concentration at half of the fitted maximal effect. The method in brief: (§2)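 Following a 5-hour attachment period, cells at 500-1,000/well received compounds and were cultured for 48 hours. CellTiter-Glo was added and luminescence read to estimate viable, metabolically active cells.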

A short description of assay [10]: Identifying Small Molecule Inhibitors of Pancreatic Cancer Stem Cells (Panc1, Adherent) (AID 1259362). Further: potency means the concentration at half of the fitted maximal effect. The conditions noted are these: Potency: viability. The method in brief: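 Luminescent ATP readout (CellTiter-Glo) quantifies surviving cells after a 48 h drug incubation. Normalization uses DMSO wells as no inhibition and media-only wells as full inhibition; bortezomib served as positive control.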

A short description of assay [11]: qHTS of pediatric cancer cell lines to identify multiple opportunities for drug repurposing: Primary screen for TC32 cells (AID 1347089). Further: nearly all actives have a fitted effect of over 60% in size. Further: potency means the concentration at half of the fitted maximal effect. The method in brief: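 qHTS, TC32, 48 h drug treatment, CellTiter-Glo luminescence as a proxy for metabolically active cells; primary top concentration 46 µM (MIPE 11-pt, NPC 8-pt); confirmatory 11-pt.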
Assay [12] in a line: qHTS of pediatric cancer cell lines to identify multiple opportunities for drug repurposing: Primary screen for SK-N-MC cells (AID 1347093). Further: potency means the concentration at half of the fitted maximal effect. The method in brief: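 Metabolically active cells were quantified by ATP-dependent luminescence (CellTiter-Glo, 15 min at room temperature) following 48 h treatment. Cells had been plated at 500-1,000 per well and settled for 5 h beforehand.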

The nature of assay [13]: qHTS of pediatric cancer cell lines to identify multiple opportunities for drug repurposing: Primary screen for BT-37 cells (AID 1347094). Further: potency means the concentration at half of the fitted maximal effect. The method in brief: as §2

Where “and” joins values, the source holds several entries; their conditions need not be identical. Identical values can stand only once. Records with an inconclusive call do not appear. Calls of active or inactive are those of the source. The call rests on the fitted dose curve; in most records, active means well fitted curve in the direction sought with a large enough effect; inconclusive means small, poorly fitted or top-dose-only effect, or another doubt; inactive means no such curve, though single readings can be large; an effect the other way counts as inactive or inconclusive.

Regarding `CC(=O)OCC(=O)[C@@]1(O)[C@H](C)C[C@H]2[C@@H]3C=C(C)C4=Cc5c(cnn5-c5ccccc5)C[C@]4(C)[C@@H]3[C@@H](O)C[C@@]21C`, the Potency in [1] is 20.9 µM (active); in assay [5], 11.8 µM (active); in assay [6], 11.8 µM (active); in [7], 5.26 µM (active); in assay [8], 2.96 µM (active); in assay [9], 3.72 µM (active). For the same compound, in [2], the IC50 (viability decrease) is 13.2 µM (active). Further, the Potency entry in [3] and in assay [4] was “inactive” each time.

As to `CC(C)C[C@H](NC(=O)CNC(=O)c1cc(Cl)ccc1Cl)B(O)O`, the Potency in assay [1] is 0.0833 µM (active); in assay [10], 0.187 µM (active); in [4], 1.32 µM (active); in assay [5], 0.418 µM (active); in [11], 2.94 µM (active); in [6], 0.235 µM (active). In addition, the Potency in [7] is 0.187 µM (active); in assay [8], 1.48 µM (active); in [12] it was 0.148 µM (active); in assay [13], 0.485 µM (active); in assay [9] it was 0.526 µM (active). In [2], the IC50 (viability decrease) is 0.0166 µM (active).

For `O=C(C=Cc1cccnc1)NCCCCC1CCN(C(=O)c2ccccc2)CC1`, the Potency in assay [1] was 0.0021 µM (active); in [4], 0.0166 µM (active); in [11], 0.0047 µM (active); in assay [7], 0.0166 µM (active); in assay [9], 0.0118 µM (active). In assay [2], the IC50 (viability decrease) entry is “inactive”. Further, the Potency result in assay [10], in assay [5] and in assay [6] was “inactive” each time.

In the case of `CC1(C)CCC(c2ccc(Cl)cc2)=C(CN2CCN(c3ccc(C(=O)NS(=O)(=O)c4ccc(N[C@H](CCN5CCOCC5)CSc5ccccc5)c(S(=O)(=O)C(F)(F)F)c4)cc3)CC2)C1`, the Potency was 16.6 µM (active) in assay [1]; 7.43 µM (active) in assay [6]; 0.0235 µM (active) in assay [7]; 4.69 µM (active) in assay [8]; 0.0118 µM (active) in assay [12]; 13.7 µM (active) in assay [13]. In [9], the Potency was 0.0187 µM (active). Besides, the IC50 (viability decrease) in assay [2] is 23.5 µM (active). Further, the Potency entry in assay [4], in assay [5] and in assay [11] was “inactive” in each case.

Consider `COCCn1c2c([n+](Cc3cnccn3)c1C)C(=O)c1ccccc1C2=O`, for which the Potency in assay [1] is 0.105 µM (active); in [5] it was 0.0372 µM (active); in assay [11], 0.0658 µM (active); in assay [6], 0.0118 µM (active); in assay [7], 0.0132 µM (active); in assay [8], 0.0059 µM (active). Also, the Potency in assay [13] is 0.153 µM (active); in [9] it was 0.0935 µM (active). Also, the IC50 (viability decrease) in assay [2] was 0.0066 µM (active). In addition, the Potency entry in assay [10] was “inactive”.

Turning to `CN1CCC(CNc2ccc3ncc(-c4cccc(OC(F)(F)F)c4)n3n2)CC1`, the Potency was 23.5 µM (active) in [1]; 20.6 µM (active) in assay [3]; 16.6 µM (active) in assay [5]; 16.6 µM (active) in assay [7]; 14.8 µM (active) in [8]; 21.7 µM (active) in assay [13]. Moreover, the Potency in [9] was 18.7 µM (active). The IC50 (viability decrease) in assay [2] is 18.7 µM (active). For the same compound, in assay [11], the Potency result was “inactive”.

As for `CCN1CCN(CC(=O)Nc2ccc(-c3cccc4c(=O)cc(N5CCOCC5)oc34)c3sc4ccccc4c23)CC1`, the Potency was 14.8 µM (active) in assay [1]; 23.5 µM (active) in assay [10]; 1.88 µM (active) in [3]; 2.96 µM (active) in [4]; 0.743 µM (active) in assay [7]; 2.35 µM (active) in assay [8]. The Potency is 0.59 µM (active) in [12] and 1.18 µM (active) in assay [9]. The IC50 (viability decrease) in assay [2] was 4.18 µM (active). In assay [5], the Potency result is “inactive”.

For the compound `CCOc1cc2ncc(C#N)c(Nc3ccc(F)c(Cl)c3)c2cc1NC(=O)C=CCN(C)C`, the Potency in [1] is 1.48 µM (active); in [10], 18.7 µM (active); in assay [11], 18.6 µM (active); in assay [6], 0.118 µM (active); in assay [7], 0.935 µM (active); in [8], 0.0296 µM (active). In addition, the Potency is 0.0469 µM (active) in [12] and 9.35 µM (active) in [9]. In assay [2], the IC50 (viability decrease) was 20.9 µM (active). Moreover, in assay [5], the Potency result was “inactive”.

With `O=C(c1ccc(Nc2nccc(-c3cc4ccccc4s3)n2)cc1)N1CCC(N2CCCC2)CC1`, the Potency is 23.5 µM (active) in [1]; 6.51 µM (active) in [3]; 8.33 µM (active) and 16.4 µM (active) and 20.6 µM (active) in [4]; 6.62 µM (active) in assay [5]; 23.5 µM (active) in assay [6]; 13.2 µM (active) in assay [7]. Further, the Potency in assay [8] is 7.43 µM (active); in [12] it was 5.26 µM (active); in assay [9], 23.5 µM (active). Further, the IC50 (viability decrease) in assay [2] is 18.7 µM (active).

`CC(=O)OCCN1C(=O)c2c(C)nc3ccc(S(=O)(=O)N4CCOCC4)cc3c2C1=O`: the Potency result in [1], in assay [3], in [4], in [5], in assay [11] and in assay [6] was “inactive” each time. For the same compound, the Potency result in assay [7] and in [9] was “inactive” throughout. In addition, the IC50 (viability decrease) entry in assay [2] is “inactive”. In addition, the Potency is 10.5 µM (active) in assay [10], 7.43 µM (active) in assay [8], 20.9 µM (active) in assay [12] and 5.44 µM (active) in assay [13].

On to `COc1cccc2nc(-c3cccs3)nc(NN3C(=O)C=C(C)C3=O)c12`, for which the Potency in assay [1] is 20.9 µM (active); in [10] it was 16.6 µM (active); in assay [5], 3.72 µM (active); in assay [11], 1.86 µM (active); in [6], 2.35 µM (active); in [8] it was 2.35 µM (active). The Potency in [12] is 0.0148 µM (active); in [9] it was 0.332 µM (active). Besides, the IC50 (viability decrease) in assay [2] is 0.469 µM (active).

Regarding `CN(C)CC=CC(=O)Nc1cc2c(Nc3ccc(F)c(Cl)c3)ncnc2cc1O[C@H]1CCOC1`, the Potency in assay [1] is 23.5 µM (active); in assay [10], 1.48 µM (active); in assay [6], 5.9 µM (active); in assay [7], 3.72 µM (active); in assay [8], 3.72 µM (active); in assay [12], 1.66 µM (active). Besides, the Potency in [13] is 21.7 µM (active); in [9] it was 9.35 µM (active). Further, the IC50 (viability decrease) in [2] is 23.5 µM (active). Moreover, the Potency result in assay [5] is “inactive”.
